Screening data (PubChem BioAssay)
Shown are actives, neighbours in structure and some others; about 4.6% of the full set was active somewhere.
UCHL1 block: inhibitors of human UCHL1 deubiquitinase; purified UCHL1, Ub-rhodamine cleavage fluorescence; inhibition, % at 20 µM; 0.2% of 47,000 active
Target sequence (P09936 whole entry, looked up): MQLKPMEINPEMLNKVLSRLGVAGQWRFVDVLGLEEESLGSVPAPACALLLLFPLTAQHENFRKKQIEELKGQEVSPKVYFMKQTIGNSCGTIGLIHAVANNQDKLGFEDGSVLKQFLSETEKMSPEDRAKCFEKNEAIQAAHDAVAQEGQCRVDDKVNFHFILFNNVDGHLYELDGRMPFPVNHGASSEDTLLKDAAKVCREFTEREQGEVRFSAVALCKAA
USP10 block: human USP10 deubiquitinase inhibition; Q14694; purified USP10, Ub-rhodamine fluorescence, 60 min; inhibition, % at 20 µM; 1.1% of 47,000 active
USP7 block: blocks human USP7 ubiquitin-rhodamine cleavage; Q93009; purified USP7, Ub-rhodamine cleavage fluorescence; inhibition, % at 20 µM; 0.3% of 47,000 active; AID 1645854
USP8 inh: blocks human USP8 ubiquitin-rhodamine cleavage; P40818; purified USP8, Ub-rhodamine cleavage fluorescence, 30 min; inhibition, % at 20 µM; 4.2% of 47,000 active; AID 1645853
A number is an active result; 0 = inactive; - = not tested or not shown. Cut-off read from the data, not from the text of the source: active = inhibition above about 30%; inactive = the rest.

SMILES | UCHL1 block | USP10 block | USP7 block | USP8 inh
O=C(Cn1cc(C(=O)C2CC2)c2ccccc21)NCc1ccc2c(c1)OCO2 | 0 | 0 | 0 | 69
Cc1cc(NC(=O)c2cc(-c3ccco3)on2)n(-c2ccccc2)n1 | 0 | 0 | 0 | 0
COC(=O)c1cc2c(ccn2C)n1Cc1ccccc1OC | 0 | 0 | 0 | 70
O=C(CCn1c(=O)c2ccccc2n(Cc2ccccc2F)c1=O)NCc1ccco1 | 0 | 39 | 0 | 0
CC(=O)N1CCC(Cc2cnc(-c3ccn[nH]3)cn2)CC1 | 0 | 0 | 0 | 0
CC(=O)c1cc2c(cc1NC(=O)c1oc3c(c1C)-c1[nH]ncc1CC3)OCO2 | 0 | 0 | 0 | 31
CCC(=O)Nc1cccnc1-c1ccc(C(=O)Nc2ccc3c(c2)OCO3)cc1 | 0 | 0 | 0 | 75
COc1cccc(C(=O)N2CCC(c3ncncc3-c3ccnc(N)c3)C2)c1 (stereo not drawn) | 0 | 0 | 0 | 0
CC(C)C(NC(=O)c1ccc(Cl)cc1)C(=O)OCC(=O)N(C)C(c1ccccc1)c1ccccc1 (stereo not drawn) | 0 | 0 | 0 | 0
Cc1nccc(CN2C[C@@H](O)[C@H](NC(=O)c3cscn3)C2)n1 | 0 | 0 | 0 | 0
COCCN(C(=O)Cc1ccccc1)c1nc(-c2ccc(OC)cc2)cs1 | 0 | 0 | 0 | 0
CCOc1ncccc1C(=O)Nc1ccnn1Cc1ccccc1 | 0 | 50 | 0 | 0
COc1ccc(N2CCN(c3nccc4ccc(C(=O)Nc5ccc(OC)c(OC)c5)cc34)CC2)cc1 | 0 | 0 | 0 | 0
CC(C)(C)c1nc(SCc2nc(N)nc(Nc3ccccc3)n2)n[nH]1 | 0 | 0 | 0 | 0
O=C(c1csc(S(=O)(=O)N2CCCCCC2)c1)N1CCCC1 | 0 | 0 | 0 | 0
Cc1cc(C(=O)NC2(O)C(=O)c3ccccc3C2=O)n(C)n1 | 31 | 38 | 0 | 82
CC(C)(C)c1nn(-c2ccccc2)c2[nH]c(=O)c(CNCc3ccc4c(c3)OCO4)cc12 | 0 | 0 | 0 | 80
Cc1oc(-c2[nH]ncc2C(=O)N(C)C)cc1S(=O)(=O)N1CCN(c2ccccc2)CC1 | 0 | 0 | 0 | 0
O=C(CSc1ccc2nnc(CCNS(=O)(=O)c3ccccc3)n2n1)c1ccccc1 | 0 | 0 | 0 | 0
CCOc1ccc2[nH]c(=O)c(-c3nc4cc(C)ccn4c3NC(C)(C)C)cc2c1 | 0 | 0 | 0 | 0
COCCCNC(=O)c1nnn(-c2cccc3c2CCN(C)C3)c1C | 0 | 0 | 0 | 0
COCCN(C)C(=O)c1c2c(NCC3CC3)ncnc2n2ccccc12 | 0 | 0 | 0 | 31
Cc1cc(C2CC(=O)Nc3c2c(C)nn3-c2nc3ccccc3[nH]2)c(C)s1 (stereo not drawn) | 0 | 0 | 0 | 30
O=C(Nc1nccs1)C1c2ccccc2C(=O)N(Cc2ccccc2)C12CCCC2 (stereo not drawn) | 68.6 | 0 | 0 | 68.6
CCc1ccccc1NC(=O)CN1C(=O)CSc2ncccc21 | 0 | 0 | 0 | 0
SMILES | UCHL1 block | USP10 block | USP7 block | USP8 inh
O=C(COC(=O)c1ccc2[nH]c3c(c2c1)CCCC3)Nc1ccc2c(c1)OCO2 | 0 | 0 | 0 | 41
COc1ccc(OC)c(N(C(=O)CCCC(=O)Nc2ccccn2)C(C(=O)NC2CCCCC2)c2ccc(F)cc2)c1 (stereo not drawn) | 0 | 0 | 0 | 0
Cc1cc(NC(=O)CN2CCCCC2Cn2nc(C)nc2C)on1 (stereo not drawn) | 0 | 0 | 0 | 0
Cc1ccc(NCc2cc3c(C(C)(C)C)nn(-c4ccc(Cl)cc4)c3[nH]c2=O)cc1 | 0 | 0 | 0 | 84
O=C(NCCCc1ccccc1)C1CCCN1c1nnc(N2CCCC2=O)s1 (stereo not drawn) | 0 | 0 | 0 | 0
CC(C(=O)Nc1ccc(F)cc1)n1cnc2nc(N3CCCCC3)ncc2c1=O (stereo not drawn) | 0 | 0 | 0 | 32
Cc1ccc(NC(=O)COc2ccc3oc4c(c3c2)CCCC4)cc1 | 0 | 0 | 0 | 0
COc1cccc(C2CCNc3ccccc3N2)c1 (stereo not drawn) | 0 | 0 | 0 | 74
CCCCOc1ccc(C(=O)Oc2ccc(-n3cnnn3)cc2)cc1 | 0 | 0 | 0 | 33
COc1ccc(NC(=O)COc2cccc(-c3noc(-c4ccco4)n3)c2)cc1 | 0 | 0 | 0 | 0
O=C(Cn1cc(C(=O)C2CCCCC2)c2ccccc21)Nc1ccccc1C(F)(F)F | 0 | 0 | 0 | 0
Cc1ccc(-c2n[nH]n3c2nc(=O)c2ccc(C(=O)NCc4ccco4)cc23)cc1 | 0 | 0 | 0 | 0
Cc1cc(C)cc(NC(=O)C2CC(=O)Nc3nc4ccccc4n32)c1 (stereo not drawn) | 0 | 40 | 0 | 46
NC(=O)c1nc(C(=O)N2CCN(c3ccc(F)cc3)CC2)cs1 | 0 | 0 | 0 | 0
O=c1c2cc(Br)ccc2[nH]c(=S)n1Cc1cccnc1 | 0 | 31.7 | 0 | 87.8
O=C(Nc1ccc(F)cc1F)C1CC(=O)N(Cc2ccccc2)C1 (stereo not drawn) | 0 | 0 | 0 | 0
O=C(O)CC1(c2ccc(F)cc2)C2CC3CC(C2)CC1C3 (stereo not drawn) | 0 | 0 | 0 | 33
COc1ccc(-n2cnc3cc(C(=O)N4CCOCC4)ccc32)cc1 | 0 | 0 | 0 | 0
O=C(Nc1ncccc1O)C1CC(=O)N(c2ccc3c(c2)OCO3)C1 (stereo not drawn) | 0 | 0 | 0 | 55
COc1ccc2[nH]c(C(=O)N(Cc3ccccn3)Cc3ccccn3)cc2c1 | 0 | 0 | 0 | 81
O=c1[nH]c(C2CCN(S(=O)(=O)c3ccc(S(=O)(=O)NC4CC4)cc3)CC2)nc2c1nnn2Cc1cccc(Cl)c1 | 0 | 32 | 0 | 0
Cc1ccc(NC(=O)c2ccccc2NC(=O)COc2cc(C)cc(C)c2)cc1 | 0 | 0 | 0 | 0
Cc1cc(=O)c2c(O)oc(O)c3c(O)cc(=O)c1c32 | 0 | 0 | 0 | 31
O=C(Cn1c(-c2ccccc2)ncc(C(=O)NC2CC2)c1=O)Nc1ccccc1 | 0 | 0 | 0 | 30
CCc1nccn1Cc1nc(-c2ccc(Br)cc2)no1 | 0 | 0 | 0 | 0
SMILES | UCHL1 block | USP10 block | USP7 block | USP8 inh
Cc1cc(Nc2cccc(N3CCCCC3)n2)n(-c2ccc(Cl)cc2)n1 | 0 | 0 | 0 | 0
COC(=O)c1ccc(NC(=O)CCc2nnc3ccc(N4CCOCC4)nn23)cc1 | 0 | 0 | 0 | 0
Cc1nn(-c2ccccc2)c2c1C1(C(=O)Nc3ccccc31)N1C(=N2)Sc2ccccc21 (stereo not drawn) | 0 | 0 | 83 | 0
Cc1cc(C)n(-c2nc3ccccc3nc2NCCc2ccc(Cl)cc2)n1 | 0 | 0 | - | 0
Clc1ncc(CN2CCc3ccccc3C2)s1 | 0 | 0 | 0 | 35.4
N#Cc1ccccc1Cn1c(=O)n(CCCCC(=O)NCc2ccco2)c(=O)c2ccccc21 | 0 | 0 | 0 | 0
O=C(Cn1cc(-c2ccccc2)c2ncn(C3CC3)c(=O)c21)NCc1ccc2c(c1)OCO2 | 0 | 0 | 0 | 41
COc1ccccc1-c1nc(-c2cn(-c3ccc(F)cc3)nn2)no1 | 0 | 33 | 0 | 89
